Assay outcomes (PubChem)
nsP2pro primary – Primary qHTS for inhibitors of NSP2Pro chikungunya virus (CHIKV); 31,000 tested, 1.1% active; FRET peptide cleavage, nsP2pro, fluorescence 1 h; Polyprotein P1234 (Chikungunya virus (strain S27-African prototype)), Q8JUX6; Potency, µM (doses to about 24.9 µM), hits mostly inhibitors; further: nearly all actives have a fitted effect of over 60% in size
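Purified recombinant nsP2pro (150 nM final) in 10 mM Tris-HCl pH 8.0 with 0.01% Tween 20 was preincubated 15 min at room temperature with compound (7 concentrations, up to 25 uM). FRET peptide 2 substrate (2.5 uM final) was then added; fluorescence was read after 1 h.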
CHIKV nsP2 cell – Secondary cell base assay for inhibitors of NSP2Pro Chikungunya virus (CHIKV). cell-based CHIKV nsP2 protease reporter assay. 450 tested, 10% active. shares compounds with nsP2pro primary. AID 1964100, 2024. Potency, µM (doses to about 51.1 µM), most hits filed as inhibitors; further: nearly all actives have a fitted effect of over 70% in size
NSP2 full ctr – Selectivity profile for inhibitors of NSP2Pro chikungunya virus (CHIKV): Full length NSP2 enzyme counterscreen (CHIKV-NSP2). Potency, µM (doses to about 50.7 µM), hits mostly inhibitors. shares compounds with nsP2pro primary. Full-length CHIKV NSP2 protease enzymatic counterscreen. AID 1964101, 2024. 410 tested, 39% active; further: nearly all actives have a fitted effect of over 65% in size
Furin counter – Selectivity profile for inhibitors of NSP2Pro chikungunya virus (CHIKV): Human furin counterscreen. shares compounds with nsP2pro primary. Recombinant human furin enzymatic counterscreen, fluorogenic substrate. Potency, µM (doses to about 50.6 µM), hits mostly inhibitors. 410 tested, 6% active. AID 1964102, 2024
nsP2 NS23 pep – Selectivity profile for inhibitors of NSP2Pro chikungunya virus (CHIKV): Endogenous NS2/3 peptide Counterscreen. Purified CHIKV nsP2 protease, endogenous NS2/3 peptide cleavage. shares compounds with nsP2pro primary. 410 tested, 34% active. Potency, µM (doses to about 51 µM), usual class: inhibitors; further: nearly all actives have a fitted effect of over 55% in size
Papain counter – Selectivity profile for inhibitors of NSP2Pro chikungunya virus (CHIKV): Papain Counterscreen | shares compounds with nsP2pro primary | purified papain protease activity, enzymatic inhibition | Potency, µM (titrated, usually from 51 µM), most hits filed as inhibitors | 410 tested, 5% active | AID 1964104, 2024
nsP2pro confirm – Confirmatory qHTS for inhibitors of NSP2Pro chikungunya virus (CHIKV) | shares compounds with nsP2pro primary | CHIKV nsP2 protease enzymatic activity, qHTS | Potency, µM (highest dose often 25.5 µM), actives largely listed as inhibitors | 410 tested, 43% active | AID 1964105, 2024; further: nearly all actives have a fitted effect of over 75% in size
HCV NS3 4A cs – Selectivity profile for inhibitors of NSP2Pro chikungunya virus (CHIKV): NS34A-HCV Counterscreen | shares compounds with nsP2pro primary | Potency, µM (doses to about 50.9 µM), actives largely listed as inhibitors | 410 tested, 20% active | HCV NS3/4A protease biochemical counterscreen; further: nearly all actives have a fitted effect of over 55% in size
Of the large screens only hits and unclear results are named; the others gave an inactive call (follow-up assays come after a bar, where shown). The entries come from a sample that favours hits as a whole. The call rests on the fitted dose curve.

CCc1noc(-c2cn(C3CCCN(C(=O)c4ccc(C(C)(C)C)cc4)C3)nn2)n1 (stereo not given)	none
COc1ccc(C2CC(=O)c3c(O)cc(OC4OC(CO)C(O)C(O)C4OC4OC(C)C(O)C(O)C4O)cc3O2)cc1O (stereo not given)	none
CCOC(=O)c1ccc(NC2CCCCC2)c(N)c1	none
COc1ccc(-c2ccc(CNc3ccc(N4CCN(C(=O)OC(C)(C)C)CC4)cc3)o2)cc1	none
COc1ccc2c(c1)[nH]c1c(C)nccc12	none
Cc1ccc(C(=O)N2CCC(C(=O)N3CCC(N4CCCC4=O)CC3)CC2)cc1	none
O=C(Nc1cccc(Cc2ccccc2)c1)c1ccc(-c2cccc([N+](=O)[O-])c2)o1	none
COC1CCN(c2cc(-c3ccsc3)nc3c(C)noc23)CC1	none
CCOC(=O)Nc1ccc(NCc2c(C)cc(C)cc2C)cc1N	nsP2pro primary inconclusive | CHIKV nsP2 cell inconclusive | NSP2 full ctr inactive | Furin counter inactive | nsP2 NS23 pep inconclusive | Papain counter inactive | nsP2pro confirm inactive | HCV NS3 4A cs inactive
Cc1[nH]cnc1CN1CCc2c(c3ccccc3n2C)C1=O	none
C=C1C(=O)OC2/C=C(\COO)CC/C=C(\COC(C)=O)CC(OC(=O)C(C)CC)C12 (stereo not given)	none
O=C1Nc2ccccc2/C1=C\c1cc(Br)c(O)c(Br)c1	none
COc1cccc(-c2ccc(C(=O)NCCNC(=O)C3CCCC3)cc2)c1	none
O=c1c(NS(=O)(=O)c2cccc(F)c2)ccc2n1C[C@H]1C[C@@H]2CN(S(=O)(=O)c2ccccc2)C1	none
Cc1cccc(-c2noc(CNC(=O)c3ccco3)n2)c1	none
Cc1ccsc1CN(C)c1ncnc2ccc(-c3oc(-c4ccccc4)nc3C)cc12	none
Cc1ccc(SCC(=O)Nc2cccc(-c3nc4cc(Cl)ccc4o3)c2C)cc1	none
CS(=O)(=O)c1ccccc1N1CCN(c2nc3c(c(=O)[nH]2)CSCC3)CC1	none
CCn1cc(S(=O)(=O)N2C[C@@H](Oc3ccccc3)C[C@H]2C(=O)N2CCCC2)cn1	none
Cc1cccc(-c2nc3c4ccccc4n(CC(=O)Nc4cc(F)ccc4F)c(=O)n3n2)c1	none
CNC(C)CC1CCCC1 (stereo not given)	none
CC(O)c1ccc(-c2ccc3ncnc(N4CCOCC4)c3c2)o1 (stereo not given)	nsP2pro primary 10µM | CHIKV nsP2 cell inconclusive | NSP2 full ctr 16µM | Furin counter inactive | nsP2 NS23 pep inconclusive | Papain counter inactive | nsP2pro confirm inactive | HCV NS3 4A cs 21µM
c1cc2c(cc1CNc1ccc(N3CCCCC3)cc1)OCO2	none
